The record followed here is PubChem BioAssay AID1852 (Sanford-Burnham Center for Chemical Genomics, 2009).

In all, about 2,500 compounds went through this assay and about 1,100 (44%) were called active.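 How the source made its calls: active means inhibition above 50% at 4 µM in the single-point screen; inactive means inhibition of 50% or less.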 So high a share suggests a set chosen from earlier hits. The list shows a part of the results.

A word on the inhibition: it is the relative decrease from the control value, in per cent.

This test is described as follows: blockers of TNF-a NF-kB luciferase induction – cell-based, HEK293T NF-kB-Luc, luminescence, selectivity assay for NOD1/NOD2 signaling inhibitor project, primary screen (AID 1852). To be noted: TNF-a induced, 14 h, at 4 µM, hits give high values.
As for `Cc1ccc(-c2nnc(SCC(=O)Nc3ccccc3F)o2)cc1`, the inhibition was 37.8% (inactive).

As for `COc1cccc(C(=O)Nc2nc(-c3ccccc3)c(-c3ccccc3)o2)c1`, the inhibition was 81.3% (active).

For `CCCCc1c(C)c(C#N)c2[nH]c3ccccc3n2c1=O`, the inhibition was 44.9% (inactive). Take `Cc1ccc2c(c1)CCCN2S(=O)(=O)c1cccc(C(=O)Nc2ccccc2C(=O)O)c1`: the inhibition was 5.4% (inactive).

For `O=[N+]([O-])c1cc(Cl)cc(/C=N/NC(=S)Nc2cc(S(=O)(=O)N3CCOCC3)ccc2Cl)c1O`, the inhibition is 49.1% (inactive). For the molecule `Cc1ccc(-c2csc(NC3OC(=O)c4ccccc43)n2)cc1` (stereo not given), the inhibition was 74.1% (active). Then `CC(C)C(=O)N1CCN(c2nc(-c3ccc(Cl)cc3)cs2)CC1`, with -37.6% (inactive); and `Cc1cc(NC(c2cccnc2)c2ccc3cccnc3c2O)no1` (stereo not given), with 99.8% (active); and `Cc1ccc(-n2c3nc(=O)[nH]c(=O)c-3cc3cc([N+](=O)[O-])ccc32)cc1C`, with 41.9% (inactive).

As to `Cc1ccc(-c2c3c(nc4sc(C(N)=O)c(N)c24)CCC3)cc1`, the inhibition was 82.9% (active). Then `COc1cc(OC)cc(C(=O)Nc2nc(-c3ccccc3)c(-c3ccccc3)o2)c1`, with 78.7% (active); and `CCOC(=O)C1=C(Cc2ccc(C)cc2)C(=O)c2ccccc2C1=O`, with 61.3% (active). Then `COc1ccccc1OCCCOc1cccc(/C=C2\SC(=O)NC2=O)c1`, with 3.3% (inactive); and `CC(=O)NC(c1ccc(C)cc1)c1cc(Cl)c2cccnc2c1O` (stereo not given), with 77.9% (active); and `Cc1cc(C(=O)CSc2nc3ccccc3c(=O)n2C)c(C)n1Cc1ccc2c(c1)OCO2`, with 69.5% (active).

Regarding `O=[N+]([O-])c1cc(Cl)c(O)c2ncccc12`, the inhibition is 102% (active). Take `CC(=O)c1ccc(Nc2nc3ccccc3nc2NS(=O)(=O)c2cccs2)cc1`: the inhibition was 12.2% (inactive). The same measure for `Cc1cc(F)ccc1S(=O)(=O)Nc1ccccc1C(=O)Nc1ccccc1-c1nc2ccccc2[nH]1`: 1.4% (inactive); for `CN(C(=O)COc1ccccc1C(=O)NCCOc1ccccc1)c1ccccc1`: 17.7% (inactive); for `Brc1ccc2ncnc(Nc3cccc4ccccc34)c2c1`: 104% (active). Then `O=[N+]([O-])c1ccc(Oc2ccc(F)cc2)c2ccncc12`, with 61.5% (active); and `Cc1ccc(S(=O)(=O)/C(=C/Cl)NC(=O)c2ccccc2)cc1`, with 11.6% (inactive); and `O=C(Nc1cccc(S(=O)(=O)N2CCCCC2)c1)Nc1ccc(Cl)cc1Cl`, with -29.7% (inactive). The same measure for `CCOC(=O)c1sc2nc(CSc3ccccc3)[nH]c(=O)c2c1C`: -7.9% (inactive); for `CN1C(=O)/C(=C/c2cc(N=Nc3ccccc3)ccc2O)SC1=S`: 98.2% (active); for `O=C(c1ccc(Cl)cc1)C1CCCN(Cc2cnn(-c3ccccc3)c2)C1` (stereo not given): 5.5% (inactive). `Cc1nc(Nc2cnc(/C=C/c3cc(C(=O)Nc4cccc(C(F)(F)F)c4)ccc3C)cn2)cc(N2CCNCC2)n1`: the inhibition is -21.5% (inactive). Then `COc1cc([N+](=O)[O-])cc2sc(NC(=O)c3c(F)cccc3F)nc12`, with 16.4% (inactive). The same measure for `COc1cccc(Cn2c(NCc3cccnc3)nc3c2c(=O)n(C)c(=O)n3C)c1`: 37.8% (inactive).

As to `COC(=O)Cc1[nH]n(-c2nc3ccccc3s2)c(=O)c1C(C)=Nc1ccc(OC)cc1`, the inhibition was 30.8% (inactive). As for `O=C(Nc1ccc(F)c([N+](=O)[O-])c1)c1cccs1`, the inhibition was 4.2% (inactive). The same measure for `CC(C)(C)c1ccc(/C=N/Nc2ccc(C(=O)O)cc2)cc1`: -61% (inactive); for `CCc1oc2ccccc2c1C(=O)c1cc(Br)c(O)c(Br)c1`: 71.9% (active); for `N#Cc1ccsc1NC(=O)c1cccc([N+](=O)[O-])c1`: 20.9% (inactive). The same measure for `Cc1ccc(OCCn2c(NC(=O)c3ccco3)nc3ccccc32)cc1`: 19.6% (inactive).

Turning to `O=C(c1ccc2c(c1)N(Cc1ccccc1)C(=O)c1ccccc1S2)N1CCCC1`, the inhibition was 34.7% (inactive). Then `O=c1c(-c2ccc(Cl)cc2)coc2c(CN3CCCCC3)c(O)ccc12`, with 37.4% (inactive); and `Cc1csc2c(N3CCN(C(=S)Nc4ccc(C(F)(F)F)cc4)CC3)ncnc12`, with 78.5% (active); and `O=C(COc1ccc(Cl)cc1)Nc1nc(-c2ccc(S(=O)(=O)N3CCOCC3)cc2)cs1`, with 26.4% (inactive). The same measure for `Cc1ccc2c(c1)N(C)/C(=C/c1cccc[n+]1C)S2`: 24.9% (inactive); for `Cc1ccc(-c2csc(=Nc3cccnc3)n2CCCn2ccnc2)cc1C`: 94.3% (active). Take `O=C(Cc1cc(C(=O)O)c2ccccc2n1)Nc1ccccc1`: the inhibition is -8.7% (inactive). Consider `CCOC(=O)CC1CCCCN1C(=O)c1cc(COc2cccc3cnccc23)on1` (stereo not given), for which the inhibition is 60.8% (active).

In the case of `O=C(Nc1ccc(Cl)cn1)C1CCN(c2ncnc3c2nc2n3CCCCC2)CC1`, the inhibition was 76.4% (active). Then `CCCC1/C(=N/O)CC(c2ccccc2)NC1c1ccccc1` (stereo not given), with 31.6% (inactive); and `Cc1ccc(NC(=O)C2CCN(S(=O)(=O)c3ccc4c(c3)NC(=O)C(C)S4)CC2)cc1Cl` (stereo not given), with 39.1% (inactive). Then `O=C(COc1ccc(Cl)cc1Cl)Nc1ccc(C(=O)Nc2ccccc2C(=O)O)cc1`, with 53.4% (active).

As to `CC1CC(C)C[N+](=C2C=C(N3CCCC3)CC(C)(C)C2)C1` (stereo not given), the inhibition is 49.7% (inactive). Regarding `COc1ccc(C(C(=O)NC2CCCCC2)N(C(=O)CCl)c2cccc(Cl)c2)cc1` (stereo not given), the inhibition was 60.8% (active).

Take `COc1ccc2[nH]c(C(=O)N/N=C/c3ccc(O)cc3O)cc2c1`: the inhibition is 48.1% (inactive). The same measure for `COc1cc(NC(=O)c2ccccc2NS(=O)(=O)c2ccc(Cl)s2)cc(OC)c1`: 84.9% (active); for `CCc1ccc(NC(=O)c2cnc(N3CCN(c4ccccn4)CC3)c3ccccc23)cc1`: 78.3% (active). The same measure for `CCOC(=O)c1cnn(Cc2cccc(Cl)c2)c1C`: -4.9% (inactive). Then `Cc1c(C(=O)N2CCN(Cc3ccc4c(c3)OCO4)CC2)sc2ncnc(N3CCN(c4ccccc4)CC3)c12`, with 98.5% (active). On to `COc1ccc(-c2nc3nc(N)nn3cc2C)cc1F`, for which the inhibition was 22.9% (inactive). The same measure for `CCN1/C(=C/c2ccc3ccccc3[n+]2CC)C=Cc2ccccc21`: 67.3% (active).

In the case of `COc1ccc2cc3c(N)nn(C(=O)Cc4ccccc4OC)c3nc2c1`, the inhibition is 91% (active). The same measure for `Cn1cccc1Cc1nnc(SCC(=O)Nc2ccc(Cl)cc2)n1-c1ccc(F)cc1`: 42% (inactive); for `COc1cc(/C=C2/C(=O)NN(c3ccc(Cl)cc3)C2=O)cc(Br)c1O`: -1.7% (inactive). The same measure for `C=CCN(CC=C)C(=S)NC(=O)c1ccc(-c2ccccc2)cc1`: 104% (active). The same measure for `COc1cc(Br)cc(/C=C/c2ccc3cccc(O)c3n2)c1O`: 0.4% (inactive); for `Oc1c(Cl)cc(Cl)c2cccnc12`: 102% (active); for `COC(=O)C1CCN(C(=O)C2CCN(C(=O)[C@@H](NS(=O)(=O)c3ccc(C)cc3)C(C)C)CC2)CC1`: 15.9% (inactive). As to `CCn1c(=O)c([N+](=O)[O-])c(N2CCN(Cc3ccc4c(c3)OCO4)CC2)c2ccccc21`, the inhibition was 38.9% (inactive). For the molecule `Cc1ccc(NC(=O)Cc2cc(C(=O)O)c3ccccc3n2)c(C)c1`, the inhibition was 25.2% (inactive). For `COC(=O)CCn1nnc(-c2ccc(C(C)C)cc2)n1`, the inhibition is 71.7% (active). For the molecule `Cc1cccc(N2CCN(C(=O)CCCCCn3c(=S)[nH]c4ccc(N5CCOCC5)cc4c3=O)CC2)c1C`, the inhibition is -10.2% (inactive). Turning to `O=C(NC1CCCCC1)N1CCN(c2nc(-c3ccccc3)cs2)CC1`, the inhibition is 48.4% (inactive). The same measure for `CC(=O)c1cccc(NC(=O)/C=C/c2ccc([N+](=O)[O-])s2)c1`: 99.5% (active); for `C/C(=N\NC(=O)c1ccc2c(c1)OCCO2)c1ccccc1`: 14% (inactive); for `Clc1cccc(Cl)c1CON/C=N/c1ncnc2sccc12`: 15.1% (inactive). The same measure for `CN(/N=C/c1cc(Cl)cc(Cl)c1O)C(=S)NC(C)(C)C`: 82.6% (active); for `C/C(=N\NC(=O)c1ccccc1Cl)c1ccccn1`: 97.3% (active); for `COc1ccc(NC(=O)Nc2nnc(-c3ccncc3)s2)cc1`: 30% (inactive).

On to `Oc1c(CN2CCN(c3ccc(F)cc3)CC2)cc(Cl)c2cccnc12`, for which the inhibition is 17.1% (inactive). Then `C/C(=N\NC(=O)c1cccc2ccccc12)c1ccccn1`, with 103% (active); and `COc1ccc(-n2nc(C#N)c(Cl)cc2=O)cc1`, with 59.1% (active). The same measure for `CCN(CC)C(=O)C1CCCN(C(=O)c2cc(COc3ccc4ncccc4c3)on2)C1` (stereo not given): 36% (inactive); for `Cc1[nH]n(-c2ncc(-c3ccccc3)s2)c(=O)c1C(c1ccc(Cl)cc1)C(C#N)C#N` (stereo not given): 28.2% (inactive); for `O=C(COc1ccc2c(-c3ccccc3)cc(=O)oc2c1)Nc1cccnc1`: 34.1% (inactive). Then `Cc1ccc(-n2ncc3c2CCCC3NC(=O)c2cnccn2)cc1C` (stereo not given), with 37.7% (inactive); and `C[C@@H]1C[C@@H]2O[C@H]2/C=C\C=C\C(=O)Cc2c(Cl)c(O)cc(O)c2C(=O)O1`, with 96.5% (active). With `CCCCCCc1cc2cc(-c3nnc(-c4ccccc4O)o3)c(=O)oc2cc1O`, the inhibition was 22.1% (inactive). Then `O=C(c1ccc(S(=O)(=O)N2CCCCC2)cc1)N1CCN(CCN2C(=O)c3cccc4cccc(c34)C2=O)CC1`, with 31% (inactive); and `O=Cc1[nH]c2ccccc2c1N(C(=O)CCl)c1ccccc1`, with 31.9% (inactive). Then `C=C1C(=O)O[C@@H]2C[C@@H](C)[C@@H]3C=CC(=O)[C@@]3(C)[C@@H](OC(C)=O)[C@H]12`, with 101% (active); and `Cc1ccc(S(=O)(=O)N2CCN(CCC#N)CC2)cc1`, with 44.4% (inactive). The same measure for `O=C1CSc2ccc(C(=O)Nc3cccc(S(=O)(=O)Nc4ccc(Br)cc4)c3)cc2N1`: 63.4% (active); for `Cc1ccnc(NC(=O)Cc2ccc(-c3ccccc3)cc2)c1`: 48.8% (inactive).

Take `COc1cccc(/C=N/NC(=O)c2ccc(-c3ccccc3)cc2)c1O`: the inhibition was 70% (active). For the molecule `COC(=O)N1C(=O)[C@@](Cc2ccccc2)(c2ccccc2)N1C(=O)OC`, the inhibition was 59.8% (active). Then `O=[N+]([O-])c1ccc2ncnc(N3CCN(Cc4ccc5c(c4)OCO5)CC3)c2c1`, with 97.2% (active); and `CCOc1cccc(/C=C/c2ccc3cccc(O)c3n2)c1O`, with 4.2% (inactive). Then `COc1ccccc1OCc1nnc(SCC(N)=O)n1-c1ccccc1`, with 0.9% (inactive); and `COCC1CCN(C(=O)c2cc(COc3cccc4cnccc34)on2)CC1`, with 52.7% (active).
